RORg inh – blocks mouse ROR gamma transcriptional activity | Drosophila S2 Gal4-RORgamma UAS-luciferase reporter, 20 h | AID 2551 | hit rate 5.4% among 310,000 | P51450 | Potency, µM (series often up to 53.6 µM), most hits filed as inhibitors; further: nearly all actives have a fitted effect of over 60% in size
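Stable Schneider cell line, Gal4 DNA-binding domain fused to ROR gamma, UAS-luciferase. Cmpd 1 hr RT → CuSO4 700 uM final → 20 hr RT → luciferase reagent 10 min → luminescence.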
ELG1 repair inh – blocks ELG1-dependent DNA repair in HEK293T cells; hit rate 2.3% among 330,000; HEK293T ELG1-luciferase reporter, luminescence, 16 h; DNA damage induced by 5-fluorouridine; Potency, µM (top dose mostly 46.1 µM), usual class: inhibitors; AID 504467; further: nearly all actives have a fitted effect of over 55% in size
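Reporter activity after DNA damage by 5-fluorouridine is monitored. Compound-treated cells incubate 16 hr at 37 °C, then ONE-Glo is added for 30 min before luminescence reading.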
B2AR arrestin – recruits beta-arrestin to the human beta2-adrenergic receptor | Potency, µM (doses to about 46.1 µM), usual class: activators | hit rate 0.02% among 330,000 | AID 492947 | beta-arrestin recruitment to beta2AR, cell-based reporter | P07550; further: nearly all actives have a fitted effect of over 65% in size
TSHR antagonist – blocks TSH signaling through the human TSH receptor; P16473; TSHR-expressing cells, TSH-stimulated cAMP HTRF, 2 h; hits give low values; activity change, negative = inhibition, % at 11.5 µM; hit rate 0.2% among 330,000; AID 504810;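 active means activity change below a set negative limit, meaning inhibition stronger than a set level, cut at about -70% in these data; inconclusive means activity change between two set negative limits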
Target sequence (P16473 whole entry, looked up): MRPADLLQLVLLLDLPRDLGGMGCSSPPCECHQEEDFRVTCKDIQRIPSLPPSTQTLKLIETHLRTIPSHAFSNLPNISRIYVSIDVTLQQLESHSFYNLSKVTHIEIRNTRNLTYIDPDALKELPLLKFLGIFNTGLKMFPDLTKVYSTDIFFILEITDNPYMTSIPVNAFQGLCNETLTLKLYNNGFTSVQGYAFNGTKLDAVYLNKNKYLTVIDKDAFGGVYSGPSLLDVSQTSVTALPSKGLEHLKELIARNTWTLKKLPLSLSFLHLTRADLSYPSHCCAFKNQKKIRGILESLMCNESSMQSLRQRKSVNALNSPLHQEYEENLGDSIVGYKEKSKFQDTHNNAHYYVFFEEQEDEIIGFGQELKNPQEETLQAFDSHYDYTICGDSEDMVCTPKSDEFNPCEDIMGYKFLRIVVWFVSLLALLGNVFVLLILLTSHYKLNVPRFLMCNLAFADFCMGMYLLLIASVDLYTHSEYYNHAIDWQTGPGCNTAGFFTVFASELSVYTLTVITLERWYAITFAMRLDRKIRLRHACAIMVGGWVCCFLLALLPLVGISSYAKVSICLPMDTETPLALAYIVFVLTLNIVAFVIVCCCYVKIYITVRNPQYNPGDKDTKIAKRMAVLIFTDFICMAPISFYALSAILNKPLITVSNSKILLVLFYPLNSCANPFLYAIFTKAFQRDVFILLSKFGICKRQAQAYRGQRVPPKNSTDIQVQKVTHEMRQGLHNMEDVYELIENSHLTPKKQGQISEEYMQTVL
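Freshly harvested TSHR cells receive pin-tooled compound, then EC80 TSH at 4nM final. After 2 hours at 37 deg C, antibody in lysis buffer and cAMP-d2 are added; 30 minutes at ambient temperature precede the HTRF read.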
Gal4-VP16 FLuc – counter-screen for ROR gamma inhibitors: Gal4-VP16 reporter | Drosophila S2 Gal4-VP16 UAS-luciferase, luminescence, 20 h | Potency, µM (top dose mostly 53.6 µM), actives largely listed as inhibitors | hit rate 3.5% among 310,000;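 further: Gal4-VP16 expression switched on by copper sulfate through the metallothionein promoter; nearly all actives have a fitted effect of over 50% in size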
Numbers stand for hits; – = inactive; ? = inconclusive; · = no result given; [ ] = another dose, or the depositor's remark. A selection: hits, their analogues and other compounds. The true share with any hit is near 7.5%. Unless noted, the call rests on the fitted dose curve; in most records, active means well fitted curve in the direction sought with a large enough effect; inconclusive means small, poorly fitted or top-dose-only effect, or another doubt; inactive means no such curve, though single readings can be large; an effect the other way counts as inactive or inconclusive.

SMILES	RORg inh	ELG1 repair inh	B2AR arrestin	TSHR antagonist	Gal4-VP16 FLuc
CC1CCN(c2ccc3c(c2)S(=O)(=O)c2cccc(C(=O)NC[C@@H]4CCCO4)c2C3=O)CC1	·	–	–	–	·
CC(=O)c1c(C)[nH]c(C(=O)OCC(=O)Nc2ccc(Cl)cc2[N+](=O)[O-])c1C	?	3.7µM	–	–	5µM
COc1cccc(C(=O)NNC(=O)C(=O)Nc2cccc3ccccc23)c1	–	–	–	–	–
N#C/C(=C\C=C\c1ccccc1[N+](=O)[O-])C(=O)NCc1ccccc1	14.1µM	?	–	·	?
CCOC(=O)CN1NC2(CCCCC2)NC1=S	16µM	–	–	–	?
COc1cc(C(=O)OCC(=O)N2CCCCC2C)cc(NC(=O)c2cccs2)c1OC (centres undefined)	–	18µM	–	–	–
COc1ccccc1S(=O)(=O)Cc1ccc(C(=O)N2CCN(c3cccc(Cl)c3)CC2)o1	–	12µM	–	–	–
c1ccc(Nc2ncncc2-c2ccc3c(c2)OCO3)cc1	–	·	·	·	–
O=C(NCCCN1CCOCC1)c1ccc2c(=O)n(Cc3ccc(Cl)cc3)c(=S)[nH]c2c1	11µM	–	–	–	?
COc1cc2c(cc1OC)CN(C(=O)Nc1ccccc1Cl)CC2	–	–	–	–	–
CCN1C(=O)[C@@H]2[C@H](C1=O)[C@@H]1C(=O)Nc3ccccc3C(=O)N1[C@@H]2c1ccc(OC)cc1	·	?	–	–	·
O=C(Nc1ccc(OC(F)(F)F)cc1)N1CCN(c2ccnc3cc(Cl)ccc23)CC1	?	18µM	–	–	28µM
Cn1c(O)c(N=NC(=O)c2cc(-c3cccs3)nc3ccccc23)c2ccccc21	?	15µM	–	–	–
COc1nc(C)ccc1-c1noc(-c2cccs2)n1	1.78µM	?	–	–	?
CN1CCN(c2ncnc3ccc(-c4ccoc4)cc23)CC1	–	·	·	·	–
Cc1cccc(NC(=O)c2nc[nH]c2C(=O)NCCCCCNC(=O)OC(C)(C)C)c1	·	20.6µM	–	–	·
O=C(NCc1ccco1)c1cc(-c2cccs2)nc2ccccc12	–	15µM	–	–	–
CCCCn1c(N)c(N(CC(C)C)C(=O)CCCc2cccs2)c(=O)[nH]c1=O	–	–	–	–	?
CCOc1cc(NC(=S)NCC2CCCO2)c(OCC)cc1NC(=O)c1ccc(F)cc1 (centres undefined)	?	–	–	–	?
CCOc1ccc(/C=C2\SC(=S)N(CCCC(=O)NCCCN3CCOCC3)C2=O)cc1	0.398µM	–	–	–	0.891µM
Clc1ccc(Nc2nc(N3CCOCC3)nc(N3CCOCC3)n2)cc1Cl	–	1.6µM	–	–	–
c1ccc(COc2ccc(CNCc3cccs3)cc2)cc1	?	–	–	–	16µM
O=C1C(=O)N(CCN2CCOCC2)C(c2ccncc2)/C1=C(/O)c1ccc2c(c1)OCO2 (centres undefined)	–	–	–	–	–
CC[C@H](C)[C@H](NC(=O)[C@H](Cc1ccc(O)cc1)NC(=O)[C@@H]1CCCN1C(=O)[C@H](CCCCN)NC(=O)[C@@H](N)CCCCN)C(=O)N[C@@H](CC(C)C)C(=O)O	–	·	·	·	–
COc1ccccc1NC(=O)CSc1n[nH]c(-c2ccccn2)n1	6.31µM	?	–	–	5.01µM
SMILES	RORg inh	ELG1 repair inh	B2AR arrestin	TSHR antagonist	Gal4-VP16 FLuc
CCC(C)Nc1nc(N)c([N+](=O)[O-])c(Nc2cc(OC)ccc2OC)n1 (centres undefined)	–	23.1µM	–	–	–
CC(=O)c1c(C)[nH]c(C(=O)OCc2ccc([N+](=O)[O-])cc2)c1C	?	–	–	–	–
Cc1cnc(CN2CCCC(C(=O)c3ccc4c5c(cccc35)CC4)C2)[nH]1 (centres undefined)	11µM	?	–	–	–
COc1ccccc1-c1nccc(NC2CCNCC2)n1	–	·	·	·	–
CCOc1ccc(-n2c(-c3ccccc3)c[n+]3c2CCC3)cc1	?	?	–	–	8.91µM
CSc1ccccc1NC(=S)Nc1cc(C)cc(C)c1	6.3µM	–	–	–	14µM
O=C(N/N=C/c1ccc[nH]1)c1cc(-c2cccs2)nc2ccccc12	2.8µM	?	–	–	6.3µM
C=C(C(C)=O)C(O)c1ccc2ccccc2c1 (centres undefined)	–	·	·	·	–
COC(=O)C/C=C\[C@@H](C)[C@@H](/C=N\OC[C@@H](C)[C@H](OCc1ccccc1)C(C)C)NS(=O)(=O)c1ccc(C)cc1	–[10 µM]	·	·	·	–[10 µM]
Cc1onc(-c2ccccc2Cl)c1C(=O)NCc1ccccc1F	–	–	–	–	–
Cc1cc(O)cc2c1O[C@](C)(CCC[C@H](C)CCC[C@H](C)CCCC(C)C)CC2	–	·	·	·	–
O=c1[nH]c(-c2ccccn2)nc2sc(-c3ccccc3)cc12	0.316µM	?	–	–	1.41µM
COC(=O)c1c(NC(=O)CN2CCC3(O)CCCCC3C2c2ccc(F)cc2)sc(C)c1C (centres undefined)	–	–	?	–	–
COc1ccc(-c2csc(NC3OC(=O)c4c3ccc(OC)c4OC)n2)cc1OC (centres undefined)	3.5µM	–	–	–	7.9µM
Cc1cc(C2=NNC(=NC3CC3)SC2)c(C)n1-c1ccccc1	2.5µM	4.6µM	–	–	6.3µM
Cc1cc2nnc(SCC(=O)Nc3cc(S(=O)(=O)N4CCOCC4)ccc3Cl)n2c2ccccc12	–	18.4µM	–	–	–
Cc1cc(NCCCN2CCOCC2)n2ncc(-c3ccccc3)c2n1	–	?	–	–	–
COc1ccc(-n2ccc(-c3nn(-c4cccc(C(F)(F)F)c4)ccc3=O)n2)cc1	–	8.2µM	–	–	–
CC1=C(C)C[C@@]23CCCN2C(=O)CCC[C@H]3C1	–	·	·	·	–
O=C(Nc1ccc(Cc2ccncc2)cc1)c1cc([N+](=O)[O-])ccc1N1CCOCC1	–	–	–	–	–
Cc1cccc(/C=N/n2c(C3CCCCC3)n[nH]c2=S)c1	3.2µM	–	–	–	7.1µM
O=C(CCS(=O)(=O)c1ccc(F)cc1)Nc1nnc(-c2cccs2)o1	·	–	–	–	·
Cc1cccc(NC(=S)Nc2cccc3ccccc23)c1	7.08µM	–	–	–	8.91µM
CC1(C)CC(O)CC(C)(C)N1CC(O)COCc1ccccc1 (centres undefined)	–	–	–	-134.4	–
CC(Oc1ccc(Cl)cc1Cl)C(=O)NC(=S)N1CCc2ccccc21 (centres undefined)	0.708µM	–	–	–	0.891µM
NC(=O)CC(NC(=O)c1ccc(Br)cc1)c1ccc(N2CCC(Cc3ccccc3)CC2)c([N+](=O)[O-])c1 (centres undefined)	–	?	–	–	20µM
O=C(Nc1nnc(-c2ccco2)o1)c1ccc(S(=O)(=O)N2CCCC2)cc1	–	?	–	–	–
CSc1cccc(NC(=O)C2CCCN(c3ncnc4c3nc3n4CCCCC3)C2)c1 (centres undefined)	–	?	–	–	–
COc1ccc(-c2sc3ccc(N4CCOCC4)cc3c2C#CCCO)cc1	·	?	–	–	·
CC(=O)COc1cccc2ccc(/C=C/c3ccc(Br)s3)nc12	?	–	–	–	–

Source: PubChem
